Autofluor counter – compound fluorescence in toxin protease inhibitor counterscreen | compound autofluorescence counterscreen, microsphere flow cytometry; hits give high values | fluorescence intensity (no concentration beside the values) | actives 3.1% (n = 360,000) | AID 624483; in the data active = fluorescence intensity above about 16000; inconclusive = no clear call, values can overlap the other calls
BoNT F protease – blocks Botulinum neurotoxin F light chain protease. Multiplex microsphere protease cleavage assay, flow cytometry. AID 588497. inhibition, % at 10 µM. actives 0.22% (n = 360,000); in the data active = inhibition above about 35%, passing the limit was not always enough; inconclusive = no clear call, values can overlap the other calls
Anthrax LF prot – inhibitors of Bacillus anthracis lethal factor protease; multiplex microsphere protease cleavage assay, LF; inhibition, % at 10 µM; actives 0.12% (n = 360,000); AID 588501
Target sequence (P15917 whole entry, looked up): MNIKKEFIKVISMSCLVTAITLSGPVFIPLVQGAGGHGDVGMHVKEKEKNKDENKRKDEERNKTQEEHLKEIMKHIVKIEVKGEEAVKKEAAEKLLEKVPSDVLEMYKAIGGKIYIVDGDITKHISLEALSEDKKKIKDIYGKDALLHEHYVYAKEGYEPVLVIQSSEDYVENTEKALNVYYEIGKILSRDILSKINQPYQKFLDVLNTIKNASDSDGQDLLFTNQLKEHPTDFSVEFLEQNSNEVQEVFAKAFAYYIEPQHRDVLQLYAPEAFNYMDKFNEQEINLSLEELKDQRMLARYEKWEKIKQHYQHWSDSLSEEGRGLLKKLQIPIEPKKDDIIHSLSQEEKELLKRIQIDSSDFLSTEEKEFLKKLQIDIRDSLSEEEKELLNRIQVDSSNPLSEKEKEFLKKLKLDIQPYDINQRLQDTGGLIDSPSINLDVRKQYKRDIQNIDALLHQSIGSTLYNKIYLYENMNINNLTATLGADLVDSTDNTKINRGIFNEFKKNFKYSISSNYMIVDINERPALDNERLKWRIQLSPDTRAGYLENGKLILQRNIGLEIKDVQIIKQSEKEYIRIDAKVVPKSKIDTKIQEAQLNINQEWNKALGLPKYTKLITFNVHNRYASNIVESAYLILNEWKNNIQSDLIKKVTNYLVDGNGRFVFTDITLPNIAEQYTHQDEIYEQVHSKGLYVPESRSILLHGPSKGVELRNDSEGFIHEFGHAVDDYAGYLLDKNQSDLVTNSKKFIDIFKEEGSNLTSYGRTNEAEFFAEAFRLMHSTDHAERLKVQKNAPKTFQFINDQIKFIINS
DUSP3 inh – inhibitors of human VHR1 phosphatase (DUSP3). P51452. recombinant VHR phosphatase, pNPP absorbance. inhibition, % at 13.3 µM. actives 0.52% (n = 290,000). AID 1654; in the data active = inhibition above about 50%
BoNT A protease – blocks Botulinum neurotoxin A light chain protease; multiplex microsphere protease substrate cleavage, flow cytometry; inhibition, % at 10 µM; actives 0.17% (n = 360,000)
SARS 3CLpro inh – SARS-CoV 3CLpro protease inhibition; P0C6X7; recombinant SARS-CoV 3CLpro, quenched FRET peptide cleavage; inhibition, % at 6 µM; actives 0.14% (n = 290,000); AID 1706; in the data active = inhibition above about 12%
Each line names hits and unclear results; the compound was inactive in the other large screens. Shown are actives, neighbours in structure and some others; about 3.9% of the full set was active somewhere. Cut-off read from the data, not from the text of the source, unless noted: active = inhibition above about 30%; inconclusive = no clear call, values can overlap the other calls; inactive = below that.

Cc1ccc(NC(=O)CSc2nnc(-c3ccccc3C)o2)cc1C	none (no result: Autofluor counter, BoNT F protease, Anthrax LF prot, BoNT A protease)
CCOC(=O)c1ccc(NC(=O)CSCc2ccco2)cc1	Autofluor counter 16501, BoNT A protease inconclusive
COC(=O)CNC(=O)/C=C/c1ccc(OC)cc1	Autofluor counter 19785
CC(=O)N1N=C(c2cccs2)CC1c1cccc([N+](=O)[O-])c1 (stereo not given)	none
CC1CN(C(=O)C(c2ccccc2)c2ccccc2)CC(C)O1 (stereo not given)	Autofluor counter 25891
Cc1nc(-c2cccc(N)c2)cs1	none
Cc1nc2nc(Cc3ccccc3)[nH]n2c(=O)c1Cc1ccccc1	none
CCSc1nnc(NC(=O)C(C)(C(F)(F)F)C(F)(F)F)s1	Autofluor counter 16389
COc1ccc(-n2nc(C(=O)N3CCC(N4CCCCC4)CC3)c3c4ccccc4n(C)c3c2=O)cc1	none
CNC(=O)COC(=O)c1[nH]c(C)c(C(C)=O)c1C	Autofluor counter 16399, BoNT A protease inconclusive
Cc1nc(C)c(-c2csc(Nc3ccc(N)cc3)n2)s1	DUSP3 inh 57
COc1ccc(C(C)(O)c2nc(-c3ccccc3OC)cs2)cc1 (stereo not given)	none (no result: DUSP3 inh, SARS 3CLpro inh)
O=C(CSc1n[nH]c(-c2ccccc2O)n1)N1CCCc2ccccc21	DUSP3 inh 51.7
Cc1ccc(-n2ncc3c(NNC(=O)Cc4ccccc4)ncnc32)cc1	none
c1ccc(C2OC3c4cccc5cccc(c45)C3N2c2ccccc2)cc1 (stereo not given)	Autofluor counter 22884, BoNT A protease inconclusive
Cc1noc(C)c1C(=O)OCC(=O)c1cc(C)n(Cc2ccccc2Cl)c1C	Autofluor counter 22970
COC(=O)COn1c(-n2nc(C)cc2C)nc2ccccc2c1=O	Autofluor counter 22312
CC12CN(C(=O)c3ccc(Cl)cc3)C3(C#N)CC1CCC23C (stereo not given)	Autofluor counter 22214, BoNT A protease inconclusive
CCN(CC(=O)Nc1c(F)cccc1F)C(=O)C1Cc2ccccc2CN1S(=O)(=O)CC (stereo not given)	Autofluor counter 16229 (no result: DUSP3 inh, SARS 3CLpro inh)
CC1CC(=O)c2cnc(N)nc2C1 (stereo not given)	Autofluor counter 22837
CC1CCc2nc3ccc(S(=O)(=O)N4CCC(C(=O)NC(C)c5ccccc5)CC4)cc3c(C(=O)O)c2C1 (stereo not given)	none
CC(C)NS(=O)(=O)c1ccc(OCC(=O)N2CCN(c3ccccc3)CC2)cc1	none
Cc1cc(CNC(=O)c2cc(-c3ccccc3)nc3ccccc23)nn1C	none
c1ccc2c(c1)nc(N1CCOCC1)c1ccccc12	none
Clc1ccc(OCCCc2nc(-c3cccnc3)no2)c(Cl)c1	Autofluor counter 21481
NC(=O)c1cc(N2C(=O)C3CC=CCC3C2=O)ccc1N1CCCCC1 (stereo not given)	Autofluor counter 23233
CN(C)c1ccc(C(=O)C=Cc2ccc([N+](=O)[O-])cc2)cc1	none (no result: DUSP3 inh, SARS 3CLpro inh)
NC(=S)Nc1ccc(Cl)c(Cl)c1	BoNT F protease inconclusive, Anthrax LF prot 52.2
O=[N+]([O-])c1cccc(NC(=S)N2CCN(c3ccccn3)CC2)c1	none
CCCCn1c(SCC(N)=O)nnc1-c1ccco1	Autofluor counter 22326
CC(NS(=O)(=O)c1cc(C(F)(F)F)ccc1Cl)C(=O)N(C)C1CCN(C)CC1 (stereo not given)	none (no result: DUSP3 inh, SARS 3CLpro inh)
Cc1nc2sc3c(c2c(=O)n1N)CCC3	none
COc1ccc(-c2cn3c(C)c(C(=O)N4CCN(c5ccccc5F)CC4)sc3n2)cc1	none
COc1ccc(-c2ccc(SCC(=O)N3CCCC3)nn2)cc1OC	Autofluor counter 19444
CCCC(=O)NC(c1ccc(OC)c(OC)c1)c1c(O)ccc2ccccc12 (stereo not given)	Autofluor counter 23446, BoNT A protease inconclusive
CC(=O)N(Cc1cccnc1)Cc1cc2ccccc2[nH]c1=O	Autofluor counter 23316
COc1ccc(S(=O)(=O)N2CCOC2CNC(=O)C(=O)NCc2ccccc2Cl)cc1 (stereo not given)	none
O=Cc1ccc(OC(=O)C2CC(=O)N(c3ccc(F)cc3)C2)cc1 (stereo not given)	DUSP3 inh 51
CCOCc1nnc(NC(=O)COC)s1	Autofluor counter 23993
C/C(=N\O)c1ccc(Cl)cc1Cl	none
COc1ccc(CCNC(=O)c2cc(S(=O)(=O)N3CCOCC3)cn2C)cc1OC	none
CC1SC(c2cccc(Cl)c2)NC1=O (stereo not given)	Autofluor counter 24188
COc1ccc(OC)c(C(=O)C(=O)c2cc(OC)ccc2OC)c1	none (no result: DUSP3 inh, SARS 3CLpro inh)
CCOC(=O)N1CCC(NC(=O)c2ccc3nc4ccccc4c(=O)n3c2)CC1	none (no result: Autofluor counter, BoNT F protease, Anthrax LF prot, BoNT A protease)
Cc1cc(NC(=O)COC(=O)c2cccc(OCc3ccccc3)c2)no1	Autofluor counter 20597
CC(C)c1csc(CN2CCC(N3CCC(C(=O)N4CCOCC4)CC3)CC2)n1	none
O=[N+]([O-])c1ccc(/C=C/C2=NN(c3ccccc3)C(c3ccco3)C2)cc1 (stereo not given)	Autofluor counter 34435, BoNT F protease 66.3, Anthrax LF prot 39.8, BoNT A protease 56.7
CCOc1ccccc1-n1c(N)c(C(N)=O)sc1=S	Autofluor counter 16402
CCc1ccc2[nH]c(=O)c(C(c3nnnn3Cc3ccc(OC)cc3)N3CCOCC3)cc2c1 (stereo not given)	Autofluor counter 16212
O=S(=O)(Nc1ncccn1)c1ccc(Cl)cc1	none (no result: Autofluor counter, BoNT F protease, Anthrax LF prot, BoNT A protease)
CCC12CC3CC(C1)CC(C(=O)Nc1nn[nH]n1)(C3)C2	Autofluor counter 23265, BoNT A protease inconclusive
CCOc1ccc(NC(=O)C(CC(=O)O)Cc2ccc(C)cc2)cc1 (stereo not given)	BoNT F protease inconclusive
O=C(CN1CCCC1)NC(c1ccccc1)c1ccccc1	BoNT F protease inconclusive, DUSP3 inh 51.0
NS(=O)(=O)c1ccc(CCNC(=O)C2CC(=O)N(Cc3ccccc3Cl)C2)cc1 (stereo not given)	none (no result: DUSP3 inh, SARS 3CLpro inh)
O=C(NCCOc1ccc(F)cc1)C1CCC(=O)N(CCc2ccccn2)C1 (stereo not given)	DUSP3 inh 57.1
Cn1c(=O)c2[nH]c(-c3ccccc3)nc2n(C)c1=O	none (no result: Autofluor counter, BoNT F protease, Anthrax LF prot, BoNT A protease)
COc1ccc2[nH]c(=O)c(CN(C(=O)c3cccnc3)c3cc(C)ccc3C)cc2c1	Autofluor counter 18114
COc1ccc(CCNC(=S)Nc2cccc3ccccc23)cc1	none
Cc1occc1C(=O)N1CCN(S(=O)(=O)c2ccc(F)cc2)CC1	none (no result: DUSP3 inh, SARS 3CLpro inh)
COc1ccc2[nH]c(=O)c(CN(Cc3cccnc3)C(=O)Nc3ccccc3)cc2c1	Autofluor counter 23007
CN(Cc1c(C(=O)N/N=C/c2c(F)cccc2Cl)nnn1-c1nonc1N)C1CCCCC1	none (no result: DUSP3 inh, SARS 3CLpro inh)
COCCn1c(SCC(=O)Nc2ccc3c(c2)OCCO3)nnc1-c1c[nH]c2ccccc12	Autofluor counter 22982
CC(/C=C1\SC(=S)N(c2ccc(C(=O)O)cc2)C1=O)=C\c1ccccc1	DUSP3 inh 53
CN(C)c1ccc(/C=C/c2ccc3c4ccccc4ccc3[n+]2-c2ccccc2)cc1	BoNT F protease active, BoNT A protease 62.4
O=C(Nc1ccc2c(c1)OCCO2)c1ccccc1	none
N#Cc1cccc(NC(=O)c2cc(C3CCCCN3S(=O)(=O)c3ccccc3)on2)c1 (stereo not given)	none (no result: DUSP3 inh, SARS 3CLpro inh)
COc1ccc(C)cc1NC(=O)C1CCN(S(=O)(=O)c2ccc3c(c2)NC(=O)CO3)CC1	none
O=C(NCc1ccccc1)C1CCCN(C(=O)Nc2ccccc2)C1 (stereo not given)	Autofluor counter 20689, BoNT A protease inconclusive
COc1ccc2[nH]c(=O)c(CN(C(=O)NC3CCCCC3)C3CCCCC3)cc2c1	none
Cc1onc(-c2ccccc2)c1C(=O)Oc1cccnc1	Autofluor counter 21663

Source: PubChem BioAssay (several laboratories)
